Records with an inconclusive call do not appear. A number with no mark means an inactive call. Active and inactive are the calls of the source. Calls come from the whole dose curve.
assay: qHTS assay for small molecule disruptors of the mitochondrial membrane potential - cell viability (AID 720634); details: HepG2 viability, ATP luminescence (CellTiter-Glo), 1 h; series mostly up to 83.2 µM; activity change, negative = cytotoxicity: at the top concentration;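 note: human HepG2 liver cancer cells; nearly all actives have a fitted effect of over 20% in size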
Description: U.S. Tox21 Program National Center for Advancing Translational Sciences [NCATS] NIH Chemical Genomics Center [NCGC] U.S. Environmental Protection Agency [EPA] National Institutes of Environmental Health Sciences [NIEHS] National Toxicology Program [NTP] U.S. Food and Drug Administration [FDA] Tox21 Assay Overview: Mitochondrial membrane potential (MMP), one of the parameters for mitochondrial function, is generated by mitochondrial electron transport chain that creates an electrochemical gradient by a series of redox reactions. This gradient drives the synthesis of ATP, a crucial molecule for various cellular processes. Measuring MMP in living cells is commonly used to assess the effect of chemicals on mitochondrial function; decreases in MMP can be detected using lipophilic cationic fluorescent dyes. […] The dye accumulates in the mitochondria of healthy cells as aggregates, with red fluorescence. The mitochondrial potential decreases and the dye could not accumulate in the mitochondria and remains in the cytoplasm in monomers, with green fluorescence. In addition to the mitochondrial potential assay, these cells were also used to test the cytotoxicity by determining the cell viability in the culture based on the quantitation of ATP present. The cytotoxicity was measured in the same assay well of MMP assay.
Tox21 Assay Protocol Summary: 2,000 HepG2 cells in 5 uL/well were dispensed into black, clear-bottom 1536-well plates using a Multidrop Combi (Thermo Scientific) dispenser. The assay plates were incubated for an overnight at 37 C to allow cells to attach to the wells, followed by the transfer of 23 nL compound or DMSO vehicle by a pin tool (Kalypsys). The plates were incubated for 1 hr at 37 C and 5% CO2, followed by the addition of 5 uL of 2X m-MPI dye into each well using Flying Reagent Dispenser (Aurora Discovery) and then CellTiter-Glo reagent was added at 4 uL/well and incubated 30 min at room temperature. Then luminescence intensity was quantified on a ViewLux CCD-based plate reader.
% is set by controls: 0 for no effect and ±100 for the full control effect.

| Compound | activity change, negative = cytotoxicity | Potency |
| --- | --- | --- |
| CC(C)CCCCCOC(=O)CS | 10% |  |
| Cc1ccc(NC(=O)c2ccc(CN3CCN(C)CC3)cc2)cc1Nc1nccc(-c2cccnc2)n1 | -2.24% |  |
| O=C(O)c1ccncc1 | 10.9% [at 95.3 µM] |  |
| CCC(C)C1N=C(C)C(C)S1 (stereo not given) | -3.22% |  |
| C1CCN(CN2CCCCC2)CC1 | 3.47% |  |
| CCCOC(C)=O | 2.27% |  |
| CC1(C)C(=O)NC(=O)N1CO | 4.8% |  |
| Cc1cc(SC2=C(O)C[C@@](CCc3ccc(N)cc3)(C(C)C)OC2=O)c(C(C)(C)C)cc1CO | -4.18% |  |
| CC1(C)CC(=O)CC(C)(C)N1 | 6.51% |  |
| CC1(C)CC(O)CC(C)(C)N1[O] | 12.2% |  |
| CCC(C)CCCC(C)(C)O (stereo not given) | 7.11% |  |
| O=[N+]([O-])c1ccccc1CCO | -5.9% [at 95.3 µM] |  |
| O=Cc1ccc(Cl)c([N+](=O)[O-])c1 | -12.7% |  |
| Clc1ccccc1-c1nc(-c2ccncc2)no1 | -16.2% |  |
| CC(C)=CCC/C(C)=C/C=N/O | -7.55% |  |
| O=C(O)c1c2ccccc2cc2ccccc12 | 12.2% |  |
| O=C(O)CCc1nc2ccccc2[nH]1 | 9.74% |  |
| Clc1cccc(C(c2ccc3nc[nH]c3c2)n2ccnc2)c1 (stereo not given) | -16.5% |  |
| Cc1cccc(C)c1NC(=O)CN1CCCC1 | 7.74% |  |
| O=[N+]([O-])c1cccc(I)c1 | 5.32% |  |

| Compound | activity change, negative = cytotoxicity | Potency |
| --- | --- | --- |
| CC(=O)c1cccnc1 | 19.6% |  |
| C[C@H](CN1CCCC1)C(=O)c1ccc(C(F)(F)F)cc1 | -4.1% |  |
| COc1ccc(C(=O)c2ccc(C)cc2)c(O)c1 |  | inactive |
| CCCCCCOC(=O)c1ccccc1 | 10.9% |  |
| O=C1c2ccccc2C(=O)c2c1ccc(O)c2O | -7.21% |  |
| CCC(=O)O[C@@H]1C[C@H]2CC[C@]1(C)C2(C)C | -12% |  |
| NC(=O)c1ccccc1 | 3.28% [at 95.3 µM] |  |
| Oc1ccc(CCNCCCCCCNCCc2ccccc2)cc1O | 20.2% |  |
| Cc1ccc(S(=O)(=O)NC(=O)NC2CCCC2)cc1 | -0.888% |  |
| Cc1ccccc1CCO | -12.9% |  |
| CC(C)(C)c1ccc(CCC=O)cc1 | -9.38% |  |
| CCCCCCCCCCCCCCCCC(=O)O | 8.62% |  |
| CCC[Si](OC)(OC)OC | 11.7% |  |
| Cc1c(Cl)cccc1Nc1ccccc1C(=O)O | -14.7% |  |
| CCOc1cc(OCC)c(C(C)=O)cc1OCC | 7.76% |  |
| O=C(Nc1ccccc1)c1cc([N+](=O)[O-])ccc1Cl | -13% |  |
| Cc1cc(N)n(-c2ccccc2)n1 | -6.3% |  |
| N#CCCCC(C#N)CCC#N (stereo not given) | 14.2% |  |
| CCCCCCCCCCCCCCCCCCCl | -4.97% [at 8.08 µM] |  |
| CC(O)CN (stereo not given) | -7.37% |  |
